From the supplement of paper PMC6555819

Legend:
Assay in all cases: PBM binding z-score (relative to random genomic background probes); higher = stronger binding; sequences stand for … in GC…GCGATTGACAGCGTAGAATGAAGG
[1] = tested on: RARb homodimer (NR concentration 270 nM)
Method in brief: (§1)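 Binding buffer was PBS pH 7.4 with 2% milk, 0.02% Triton X-100, 1 mM DTT, 0.2 mg/mL BSA and 0.4 mg/ml salmon testes DNA. In it, ligand-free nuclear receptor dimers were incubated 1 h on custom Agilent 4×180K protein-binding microarrays carrying double-stranded probes. Antibodies against each partner (one per run) detected binding, and z-scores were calculated against random background probes after regression normalization of scanned fluorescence.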

[2] = tested on: RARg:RXRa (NR concentration 270 nM, RXRa partner concentration 90 nM)
Method in brief: as §1

[3] = tested on: RARg homodimer (NR concentration 270 nM)
Method in brief: as §1

[4] = tested on: RXRa DBDmut IVT, anti-RXR (DBD mutation: RXRa K156A/R161A, NR concentration 90 nM)
Method in brief: as §1

[5] = tested on: RXRa homodimer (NR concentration 180 nM)
Method in brief: as §1

[6] = tested on: THRa:RXRa (NR concentration 90 nM, RXRa partner concentration 90 nM)
Method in brief: as §1

[7] = tested on: THRa homodimer (NR concentration 90 nM)
Method in brief: as §1

[8] = tested on: VDR:RXRa (NR concentration 270 nM, RXRa partner concentration 90 nM)
Method in brief: as §1

[9] = tested on: VDR homodimer (NR concentration 270 nM)
Method in brief: as §1

Row | Sequence | PBM binding z-score [1] | PBM binding z-score [2] | PBM binding z-score [3] | PBM binding z-score [4] | PBM binding z-score [5] | PBM binding z-score [6] | PBM binding z-score [7] | PBM binding z-score [8] | PBM binding z-score [9]
1 | TCATATAGGTAAATGCTAGGTGAAAGTGCGATCT | 0.752 | 0.609 | 0.488 | 1.55 | 1 | 1.64 | 0.475 | 0.984 | 0.485
2 | AGTATGAGGTTACCAAAGATCAGGGAAACGCTTG | 1.09 | 2.17 | 1.83 | 0.98 | 2.63 | 2.87 | 0.98 | 1.41 | 0.48
3 | CCTACTGGGCCACGAAAGCTCATTGATTCAGTGA | -0.538 | -0.286 | 0.00415 | -0.605 | -0.6 | -0.523 | -0.958 | -0.828 | -0.935
4 | GCTACTAGTTGAAAGGGCAACCGAATGATTCTCG | 2.01 | 1.33 | 1.35 | 0.375 | 1.33 | 0.651 | -0.134 | 0.234 | 0.214
5 | TCGAGTAGGTTAGTCGTGGCATTCAGCCAACATA | -0.359 | -0.49 | -0.451 | -0.0351 | -0.388 | -0.461 | -1.11 | -0.0269 | -0.659
6 | CCTAGTTGGTCAGGAGGTCACACGCCGGATATGA | 4.02 | 4.96 | 4.34 | 0.884 | 4.77 | 3.41 | 2.31 | 3.93 | 2.95
7 | ATCGAAGGGTCGACGAGGTGAGTATACACCGTTT | 1.42 | 2.38 | 2.29 | 0.234 | 2.33 | 2.86 | 0.22 | 4.01 | 0.636
8 | TCATATAGGTAAAGGGTGAAAGTCGGTGTGGTAA | 1.59 | 1.09 | 0.514 | 1.84 | 2.24 | 1.19 | 0.771 | 1.17 | 0.649
9 | ACTATTAGTTGACTTAGGGAAACCGATACGACGC | -0.158 | 0.158 | 0.385 | 0.822 | 0.147 | 0.625 | 0.155 | 0.0698 | 0.262
10 | TCATATAGGTAAATGCTAGGTAAAAGTCCGATCT | 0.193 | 0.567 | 0.36 | 1.76 | 0.806 | 0.9 | 0.258 | 0.968 | 0.409
11 | CCTACTGGGCCAAGGCCATTGATCAGTCAAAGCA | 0.497 | -0.179 | -0.0334 | -1.15 | -0.715 | 0.101 | -0.288 | -0.446 | -0.406
12 | CGAACAAGGGCATGAGTTGATAGCAAATGCCGAT | 0.58 | 1.12 | 1.42 | 1.3 | 0.715 | 0.492 | -0.294 | 0.706 | 1.18
13 | CGTCCACGGTCATAGGAGGTCAGTGAAGACAGAT | 3.91 | 3.21 | 3.97 | 0.535 | 2.05 | 4.28 | 0.603 | 3.27 | 1.18
14 | ATCTCTAGGTAAAGTTCAGAGAAAGATCGATAGA | 2.23 | 2.13 | 2.6 | 1.45 | 1.42 | 1.13 | -0.103 | 1.41 | 2.03
15 | CCTACTGGGCCACGGAAGGTCATTGATTCAGTGA | 3.78 | 2.93 | 2.38 | -0.515 | 2.57 | 3.67 | 0.727 | 2.83 | 1.2
16 | CCAGACAGGTGAAAGTTAACTCAGTCTGGTACGC | 0.569 | 0.669 | 0.306 | -0.00485 | 1.2 | 0.251 | -0.579 | 0.0177 | -0.235
17 | CCTCGGAGGACGACAGGAGGTCAGAGCTGCCAGA | 2.84 | 2.54 | 2.08 | -0.23 | 1.84 | 2.33 | 0.421 | 1.44 | 0.665
18 | TCTCGGAGGACACGAAGGACAGAGCTTTCCAGAG | 0.867 | 0.776 | 1.75 | 0.518 | 0.243 | 1.48 | 0.544 | -0.0596 | 0.139
19 | ATACCAAGGTGATCTTGAGGTCGTTGATACTAAC | 1.9 | 2.62 | 1.12 | 1.19 | 2.04 | 3.66 | 2.9 | 3.57 | 3.21
20 | CAGCCTAGGTCAGGGCCAATATAGGAGGAACGTT | 2.42 | 3.05 | 3.61 | 0.0153 | 1.69 | 2.07 | 0.573 | 0.378 | 0.171
21 | CCAACTAGGTCAGAACAGGACAGTGAAGGATGAT | 2.43 | 2.41 | 3.03 | 1.3 | 1.22 | 3.67 | 0.727 | 1.08 | 0.723
22 | TCTAGCAGGCCAGAGGGTCACTCAAGAGGTACGG | 2.8 | 2.56 | 2.39 | -0.167 | 2.61 | 1.54 | -0.299 | 1.28 | 0.59
23 | CAAACTAAGTCAAGGTCAAAGTCGGTTTGTGCCA | 4.04 | 4.35 | 4.17 | 2.72 | 4.85 | 4 | 3.38 | 4.62 | 4.09
24 | AGTCAAAGTTCACCAGGTAACGTAAGATTCAGCT | 4.3 | 6.02 | 6.53 | 4.1 | 5.25 | 2.88 | 0.769 | 4.61 | 4.32
25 | CCTCGGAGGACAACAGGAGATCAGAGCTGCCAGA | 0.118 | 0.145 | 0.783 | 0.248 | -0.305 | 0.396 | -0.247 | -0.616 | -0.168
26 | AACTCTAGGTAACCAAGTTCAGTGAATGCCGAAC | 0.982 | 0.219 | 0.32 | 0.853 | 0.269 | 1.34 | 0.572 | 3.64 | 2.11
